Screening data deposited in PubChem BioAssay by National Center for Advancing Translational Sciences (NCATS).
HADH2 inh: qHTS Assay for Inhibitors of HADH2 (Hydroxyacyl-Coenzyme A Dehydrogenase, Type II); 3-hydroxyacyl-CoA dehydrogenase type-2 (Homo sapiens), Q99714; recombinant HADH2, NADH fluorescence, beta-hydroxybutyryl-CoA; Potency, µM (titrated, usually from 57.1 µM), without a hit: at the top dose activity change, negative = inhibition, most hits filed as inhibitors; 3.4% of 73,000 active; AID 886, 2007; note: nearly all actives have a fitted effect of over 60% in size
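Activity measured as NADH fluorescence gain (360/450 nm), taken as the change between first and last reads of a 4-min kinetic run. Conditions: pH 9.0 Tris buffer, 20 nM E. coli-expressed His-tagged enzyme, 1 mM NAD+, 90 uM beta-hydroxybutyryl-CoA; 15-min compound preincubation.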
HSD17B inh: qHTS Assay for Inhibitors of HSD17B4, hydroxysteroid (17-beta) dehydrogenase 4 | 3-hydroxyacyl-CoA dehydrogenase type-2 (Homo sapiens), Q99714 | recombinant HSD17B10, NADH fluorescence kinetic | Potency, µM (titrated, usually from 57.1 µM), inactives show top-dose activity change, negative = inhibition, most hits filed as inhibitors | 7.6% of 75,000 active | AID 893, 2007;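 note: the protocol describes HADH2 (HSD17B10) and not the HSD17B4 of the title; nearly all actives have a fitted effect of over 70% in size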
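20 nM HADH2, pH 9.0 Tris/Tween; cpd preinc 15 min RT; start w/ 1 mM NAD+ + 90 uM b-hydroxybutyryl-CoA; kinetic fluor ex360/em450 q30s x 4 min; delta last-first.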
PK Bst: Pyruvate Kinase | purified pyruvate kinase, luminescence ATP production; ribose 5-phosphate activator present at AC10 | Potency, µM | 1.2% of 51,000 active | AID 361, 2006; in the data active = potency below about 11 µM; inconclusive = mostly about 12 µM to 25 µM;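 the screen sought inhibitors and activators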;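 note: scaled between full activation by ribose 5 phosphate and full inhibition by luteolin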
ALOX15 inhib: qHTS Assay for Inhibitors of 15-hLO (15-human lipoxygenase) | Polyunsaturated fatty acid lipoxygenase ALOX15 (Homo sapiens), P16050 | purified 15hLO-1, xylenol orange hydroperoxide absorbance | Potency, µM (series often up to 57.1 µM), for inactives: top-dose activity change, negative = inhibition, most hits filed as inhibitors | 1.4% of 74,000 active; note: nearly all actives have a fitted effect of over 55% in size
Target sequence (P16050 whole entry, looked up): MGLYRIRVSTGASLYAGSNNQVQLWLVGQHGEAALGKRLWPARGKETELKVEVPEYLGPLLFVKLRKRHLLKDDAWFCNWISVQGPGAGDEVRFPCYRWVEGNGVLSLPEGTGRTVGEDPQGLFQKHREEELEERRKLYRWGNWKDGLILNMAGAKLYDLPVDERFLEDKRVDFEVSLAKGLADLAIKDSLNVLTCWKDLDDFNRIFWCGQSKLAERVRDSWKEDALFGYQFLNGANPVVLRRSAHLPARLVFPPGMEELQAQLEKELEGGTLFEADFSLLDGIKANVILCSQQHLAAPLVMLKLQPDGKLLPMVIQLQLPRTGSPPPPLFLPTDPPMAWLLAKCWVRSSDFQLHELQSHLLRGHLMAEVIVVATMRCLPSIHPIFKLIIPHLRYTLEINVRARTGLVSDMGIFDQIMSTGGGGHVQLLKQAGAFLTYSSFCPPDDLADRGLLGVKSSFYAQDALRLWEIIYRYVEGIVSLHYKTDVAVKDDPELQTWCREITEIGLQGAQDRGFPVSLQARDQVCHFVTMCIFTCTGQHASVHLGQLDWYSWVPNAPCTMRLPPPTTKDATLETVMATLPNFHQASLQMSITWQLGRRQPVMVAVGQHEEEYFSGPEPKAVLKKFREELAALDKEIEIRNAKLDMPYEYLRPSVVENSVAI
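Quantitative HTS in 25 mM Hepes pH 7.5 containing 0.01% Triton X-100: human 15hLO-1 at 40 nM, arachidonic acid at 50 uM, 6 min turnover. Product quantified via ferrous oxidation/xylenol orange, 573:405 nm absorbance ratio.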
ERK AVP block: qHTS Assay for Inhibitors of the ERK Signaling Pathway using a Homogeneous Screening Assay. HEK293-V1b, vasopressin-stimulated pERK AlphaScreen. 0.99% of 72,000 active. Potency, µM (highest dose often 57.5 µM), for the others: at the highest dose activity, negative = inhibition, usual class: inhibitors. AID 995, 2007; note: nearly all actives have a fitted effect of over 55% in size
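Overnight-seeded V1b-HEK293 cells in 1% FBS got compound, then vasopressin (25 nM final, 5 min, 37C), then lysis buffer. AlphaScreen detection of phospho-ERK; activity normalized to basal and full-stimulation controls.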
FLuc inh: qHTS Assay for Inhibitors of Firefly Luciferase | Luciferin 4-monooxygenase (Photinus pyralis), P08659 | 2.2% of 72,000 active | purified firefly luciferase, luminescence, 8 min | Potency, µM (top dose mostly 57.1 µM), without a hit: top-dose activity change, negative = inhibition, hits mostly inhibitors; note: nearly all actives have a fitted effect of over 40% in size
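Substrate buffer containing 10 uM ATP (pH 7.2 imidazole, Mg2+, KCl, detergent, BSA) is dispensed, compound pinned in, then luciferase/luciferin detector mix added. After 8 min at ambient temperature, light output is measured.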
Numbers without * were called inactive; i = inactive; u = inconclusive; x = not tested or not shown; [ ] = dose if it differs, or a comment. Hits are enriched below; roughly 11% of the tested compounds scored in any of these assays. Unless noted, calls come from the whole dose curve; as a rule, active = well fitted curve in the direction sought with a large enough effect; inconclusive = small, poorly fitted or top-dose-only effect, or another doubt; inactive = no such curve, though single readings can be large; an effect the other way counts as inactive or inconclusive. Unless noted, % is set by controls: 0 for no effect and ±100 for the full control effect; potency is the fitted concentration of half-maximal effect.

SMILES | HADH2 inh | HSD17B inh | PK Bst | ALOX15 inhib | ERK AVP block | FLuc inh
CCSc1nc2c([nH]c3ccccc32)c(=O)n1C | 2% | u | x | -3% | x | 6%
CN(C)c1ccc(-c2nccc(Nc3ccc(F)cc3)n2)cc1 | u | 7.9µM* | x | u | u | -9%[2.29 µM]
O=C1SC(c2ccccc2)=N/C1=C/c1ccco1 | 16µM* | 25µM* | >57 | -19% | 29% | 5%
O=C(O)c1[nH]c2ccccc2c1NS(=O)(=O)Cc1ccccc1 | 32µM* | 32µM* | >57 | 3% | -18% | -2%
COc1ccc(NC(=O)Nc2ccc3nccnc3c2)cc1 | 6%[11.4 µM] | -9% | x | 2%[11.4 µM] | -25% | 6.3µM*
Cc1ccc(-c2nc3cc(NC(=O)C(C)C)ccc3o2)cc1C | i | 32µM* | 1.7* | -4% | u | 2µM*
O=C(Nc1ncc2c(n1)CC(c1ccccc1)CC2=O)c1ccco1 (configuration not stated) | -7% | 0% | >57 | 3% | -12% | 1%
CCCCCOC(=O)c1[nH]c2c(c1C)C(=O)C(C(=O)OC)C(C)C2 (configuration not stated) | 8% | -8% | >57 | -9% | 21% | u
O=C(Nc1ccc(CN2CCOCC2)cc1)c1cc2ccccc2o1 | 8% | 0% | i | -9% | 25µM* | 13µM*
Cc1nc(C)c(C(=O)Nc2nc3c(C)cccc3s2)o1 | 7.9µM* | 25µM* | >57 | u | -2% | 0%
O=C(CCCN1C(=O)c2ccccc2C1=O)N1CCN(c2ccccn2)CC1 | 31% | 177% | >57 | 0% | -21% | -2%
COc1ccc(-n2c(=O)c(-c3ccc(F)cc3)nc3cnc(N4CCOCC4)nc32)cc1 | 0% | -1% | x | -5% | 8% | 2%[11.4 µM]
Cc1cc2n(n1)C(c1sccc1C)Nc1ccccc1-2 (configuration not stated) | 25µM* | 25µM* | >11 | -1% | -1% | -29%
CCCCCCC1=Cc2cc(OC)c(OC)cc2C(C(C(C)=O)C(=O)OCC)O1 (configuration not stated) | 14%[11.4 µM] | 4%[11.4 µM] | x | -2%[11.4 µM] | 23%[11.5 µM] | x
COC(=O)NC(c1ccc(F)cc1)C(C(C)=O)C(=O)OC (configuration not stated) | 11%[11.4 µM] | 16%[11.4 µM] | x | 17%[11.4 µM] | 9%[11.5 µM] | x
COc1cccc(C(=O)Nc2ccc3nc(N4CCN(c5ncccn5)CC4)cc(C)c3c2)c1OC | u | 7.9µM* | >57 | -12% | -12% | -1%
O=c1oc(-c2ccccc2)nc2c1cnn2-c1ccccc1 | u | 33% | >57 | -14% | -11% | 0%
Cc1ccc(OCc2nc(-c3ccccn3)no2)c(Br)c1 | 3% | 7% | x | 2% | 1% | 5µM*
COc1ccc(NC(=O)c2cnc(C)cn2)cc1-n1cnnn1 | 4% | 0% | >57 | -2% | 40µM* | 0%
CCN1CCN(C(=O)c2cnn3c(C(F)F)cc(-c4ccc(C)cc4)nc23)CC1 | -7% | -23% | >57 | -14% | 4% | 3%
COc1ccc(NC(=O)N(Cc2cc3cc(OC)ccc3[nH]c2=O)CC2CCCO2)cc1 (configuration not stated) | 9% | 32µM* | i | 20µM* | -22% | -1%
N#Cc1c(-c2cccs2)cc(-c2ccccn2)nc1N | 6% | -4% | >57 | -5% | -13% | -1%
O=C(NCc1ccc2c(c1)OCO2)c1ccc(-c2ccc(Cl)cc2)o1 | u | 25µM* | x | -27% | 32µM* | 3%
O=C(Nc1cccc(-c2cn3cccnc3n2)c1)c1ccc2c(c1)OCO2 | u | 25µM* | x | 9% | u | 16µM*
COc1ccc(CNc2ccnc(-c3ccc(C(=O)N(C)C)cc3)n2)c(OC)c1 | 10% | 3% | x | 0% | 4% | 1%[2.29 µM]
SMILES | HADH2 inh | HSD17B inh | PK Bst | ALOX15 inhib | ERK AVP block | FLuc inh
Cc1ccc(C)c(SCC(=O)Nc2nnc(-c3ccccc3)o2)c1 | 13% | -17% | 3.1* | 8% | -2% | -3%
C=Cc1ccccc1Cl | -5% | -2% | x | 1% | 20% | x
CCOC(=O)CC(=O)CSc1nc2c(c(C)c1C#N)CCC2 | 19% | 32µM* | u | u | -29% | u
O=C(c1cccc(F)c1)N1CCC[C@@]2(CCN(Cc3ccncc3)C2)C1 | -7% | -7% | x | -7% | 13% | 0%[11.4 µM]
O=C(Oc1ccccc1)N1CCC[C@@]2(CCN(c3ccccn3)C2)C1 | -10% | 25µM* | x | 3% | 18% | 0%[11.4 µM]
CCOc1cccc(OCCCCn2ccnc2)c1 | 5% | 1% | x | 11% | -13% | 1%
c1ccc(-n2ncc3c(NCCCN4CCOCC4)ncnc32)cc1 | -12% | u | x | 0% | x | x
CCOc1ccc2nc(NC(=O)C(NS(=O)(=O)c3cccs3)C(C)C)sc2c1 (configuration not stated) | 9% | -8% | >57 | 3% | 8% | 3%
O=C(O)/C=C1\CCCc2ccccc2[C@H]1O | -6% | 8% | x | 9%[25.6 µM] | 6% | 2%
O=c1[nH]cc(CS(=O)(=O)Cc2c[nH]c(=O)[nH]c2=O)c(=O)[nH]1 | 3%[11.4 µM] | 1%[11.4 µM] | x | 8%[11.4 µM] | 0%[11.5 µM] | 2%[11.4 µM]
CCOC(=O)C1CCN(S(=O)(=O)c2cccc(-c3cn4cccc(C)c4n3)c2)CC1 | u | u | >57 | -8% | 20µM* | -11%
Cc1cc(N)c2cc(OCCOc3ccc4nc(C)cc(N)c4c3)ccc2n1 | x | u | x | 18%[11.4 µM] | -8%[11.5 µM] | x
CCOc1ccc(OCC)c(N=c2oc3c(C)ncc(CO)c3cc2C(N)=O)c1 | 1% | 17% | >57 | 6% | 13% | 1%
Cc1nc(N)sc1-c1csc(Nc2ccccn2)n1 | u | -3% | x | -1% | -11% | 13µM*
CN(C)c1ccc(-c2nc(-n3ccnc3)c3ccccc3n2)cc1 | 12% | 3% | x | 16% | 36% | u
CC(=O)c1cccc(NC(=O)Nc2cccnc2)c1 | 5% | 6% | >57 | -1% | -9% | -25%
COC(=O)CNC(=O)C1(CC(C)C)C=CCN1C(C)=O (configuration not stated) | -14% | 0% | x | 16% | 10% | x
C=CCOC(=O)COc1ccc2c(C)c(CC)c(=O)oc2c1 | 78% | i | x | -4% | -28% | -8%
CCOC(=O)c1[nH]c2c(c1C)C(=O)CC(c1ccco1)C2 (configuration not stated) | u | 25µM* | x | u | -27% | 0%
O=c1c(O)c(-c2ccc(O)cc2)oc2cc(O)ccc12 | u | 32µM* | x | -11%[25.6 µM] | u | -1%[11.4 µM]
CCOc1ccc(NS(=O)(=O)c2ccc3[nH]cc(C(=O)NCC4CCCO4)c(=O)c3c2)cc1 (configuration not stated) | 2% | u | >57 | -18% | 15% | 2%
Cc1ccc(-c2cnc(-c3ccncc3)o2)cc1 | 1.6µM* | 25µM* | x | -12%[11.4 µM] | -29% | 13µM*
